The text below walks through data of PubChem BioAssay (NCI).

This is part of a sample that, as a whole, favours compounds with a hit. Of some 83,000 tested, about 20% had one in any assay.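 Single-dose data. Exposure time 48 hours. Values below 10 considered active.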 Active and inactive are the calls of the source.

The assay deals with HL-60(TB) leukemia. In words: NCI-60 one-dose screen, 48 h (100 = growth as untreated, 0 = no growth, -100 = all killed). Particulars: 10 µM unless noted.
For the compound `CC(=O)O[C@H]1CC[C@]2(C)[C@H]3CC=C4[C@@H]5[C@H](C)[C@@H](C)CC[C@]5(C(=O)NCCNCCNCCN)CC[C@@]4(C)[C@]3(C)CC[C@H]2C1(C)C`, the growth was 81.6% (inactive).

As for `CS(=O)(=O)c1nccc(-c2c(-c3cccc(OCc4ccccc4)c3)nc3sccn23)n1`, the growth was 82.8% (inactive).

`COc1cccc(/C=N/NC(=O)c2ccccc2N2CCCC2)c1O`: the growth was 4.58% (active).

With `CCCCCCCCCCCC[n+]1c(C)cc(N)c2ccccc21`, the growth was -44.4% (active).

Consider `CCCCCCn1c(-c2ccc(C(=O)O/N=C(\N)c3ccc4c(c3)OCO4)cc2)nc(-c2ccccc2)c1-c1ccccc1`, for which the growth was -51.1% (active).

In the case of `CCN(CC)CCN1C(=O)c2c(c3c4ccccc4[nH]c3c3ccc4ccccc4c23)C1=O`, the growth is -23.7% (active).

Regarding `BrC(Br)(Br)c1cnc2ccccc2n1`, the growth was -38.1% (active).

Turning to `CN(Cc1cnc2nc(N)nc(N)c2n1)c1ccc(C(=O)N[C@@H](CCc2nn[nH]n2)c2nn[nH]n2)cc1`, the growth is 31.9% (inactive).

On to `CC(=O)N(C)N=Nc1ccc(C)cc1`, for which the growth is 117% (inactive).

In the case of `Cc1cc2c(C)c3cc(C)c(N)cc3nc2cc1N`, the growth was 19% (inactive).

On to `O=C(NCCN1CCCCC1)n1cc(-c2ccncc2)c(-c2ccc(Cl)c(O)c2)n1`, for which the growth is 71.1% (inactive).

Take `CCC([N+](=O)[O-])S(=O)(=O)c1ccc(C)cc1` (stereo not given): the growth was 132% (inactive).

With `CC12CCC(/C(=C/NNc3ccc([N+](=O)[O-])cc3[N+](=O)[O-])C1=O)C2(C)C` (stereo not given), the growth was 110% (inactive).

Consider `COC1=C(C)C(=O)c2c(c(CCCl)c3n2CCC3O)C1=O` (stereo not given), for which the growth was 50.3% (inactive).

Take `O=C1Nc2ccccc2/C1=N/c1nc(-c2ccc(Cl)cc2)cs1`: the growth is 7.82% (active).

As to `CS(=O)(=O)N1CCN(Cc2cc3nc(-c4cccc5[nH]ncc45)nc(N4CCOCC4)c3s2)CC1` (tested in a mixture with another compound), the growth was 5.83% (active).

For `COc1ccc(C/C(C)=C(/c2ccc(OCCN3CCCCCC3)cc2)c2ccc(OC(=O)NCc3ccccc3)cc2)cc1`, the growth was 45% (inactive).

Turning to `Cc1cc(NC(=O)C2c3ccccc3C(=O)N(CC(C)C)C2c2cccs2)no1` (stereo not given), the growth is 0.0249% (active).

On to `C=C1C(=O)O[C@H]2[C@H]1CC/C(COC(=O)NCc1c[nH]c3ccc(Br)cc13)=C\CC[C@@]1(C)O[C@@H]21`, for which the growth is -26.9% (active).

Take `COc1ccc(-c2cc(-c3nnc(SCC(=O)Nc4ccc(/C(C)=N\O)cc4)n3-c3ccccc3)c3cc(OC)ccc3n2)cc1`: the growth was 31.8% (inactive).

Regarding `O=C(Nc1ccc(Cl)c(Cl)c1)NC(CO)(CO)CO`, the growth was 102% (inactive).

For the compound `CCOC(=O)CC1CSC(N/N=C/c2ccc(F)c(Br)c2)=N1` (stereo not given), the growth is 93.6% (inactive).

Take `Cc1cc(-c2ccccc2)on1`: the growth was 89.2% (inactive).

On to `Cc1cc(Nc2nc(C(=O)Nc3ccccc3)nc3ccccc23)n[nH]1`, for which the growth was 63.5% (inactive).

Turning to `CN(C)c1ccc2c(c1)OC(N)=C(C#N)C2c1ccc2c(c1)CCO2` (stereo not given), the growth was -1.56% (active).

For `COc1ccc2c(c1)O/C(=C\c1ccc([N+](=O)[O-])o1)C2=O`, the growth was -17.7% (active).

On to `O=C1c2ccc3c4c(ccc(c24)C(=O)N1CCCNCc1ccccc1)C(=O)N(CCCNCc1ccccc1)C3=O`, for which the growth was -71.3% (active).

On to `COc1cccc(NC(=O)c2sc3nc4c(cc3c2N)C(=O)CCC4)c1`, for which the growth was -2.55% (active).

Consider `CC/C=C\C/C=C\C[C@H]1C/C=C2/C(=O)C=C[C@H]2C/C=C\CCC(=O)O1`, for which the growth is -5.31% (active).

Regarding `O=S(=O)(NCCCNc1nccc(-n2ccc3cccnc32)n1)c1ccc(Br)cc1`, the growth is 110% (inactive).

`CC/C(C)=C(\C)C(=O)O`: the growth was 100% (inactive).

In the case of `COc1cc2cc(Oc3ccc(NC(=O)Nc4ccccc4)cc3)c(C)nc2cc1OCCN1CCCCC1`, the growth is -46.8% (active).

For the compound `Cc1ccc(S(=O)(=O)N(CCc2ccc(Cl)cc2)S(=O)(=O)c2ccc(C)cc2)cc1`, the growth was 85.3% (inactive).

Take `Cc1ccc2[nH]cc(-c3nc(-c4cn(C)c5ncccc45)cs3)c2c1`: the growth is 63.7% (inactive).

For `Cc1cc(=O)[nH]c(N/N=C/c2ccccc2O)n1`, the growth is 71.3% (inactive).

Take `C#CCN1C(=O)/C(=c2\sc3n(c2=O)NC2C(N=3)N(CC)C(=O)N2CC)c2ccccc21` (stereo not given): the growth is -34.3% (active).

Consider `COc1ccc(/C=C/c2c(C(=O)/C=C/c3ccc(Cl)cc3)c(C)nc3ccccc23)cc1`, for which the growth was 10% (inactive).

On to `CC1=C(C(=O)Nc2ccc(F)cc2)C(c2ccccc2)C2=C(CC(C)(C)CC2=O)N1` (stereo not given), for which the growth was 76% (inactive).

For the compound `O=[N+]([O-])c1ccc2c(c1)S(=O)c1cc([N+](=O)[O-])ccc1N2`, the growth was 109% (inactive).

Consider `CSc1nc(=O)n(Cc2ccc(Cl)cc2)c(=O)[nH]1`, for which the growth was 105% (inactive).
